Source: PubChem BioAssay AID1159580 (chemical genetic matrix, 2015)
In all, about 5,500 compounds went through this assay and about 2,000 (36%) were called active. Inconclusive results (about 18%) are left out. No stated cut-off is given here; in the data, active means normalized growth mostly below about 0.91 (no sharp cut-off); inconclusive means no clear call, values can overlap the other calls; inactive means mostly above about 0.92. The list shows a part of the results.

Assay: chemical genetic growth profiling, strain panel (AID 1159580);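 further: tested at 20 µM; growth read once vehicle control cultures reached saturation at 30 °C; 1 = growth at the plate median or of vehicle wells; lower values mean less growth of the strain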
Details: growth OD
[1] = S. cerevisiae deletion strains, locus YAL013W, strain DEP1, hits give low values
[2] = S. cerevisiae deletion strains, locus YDR150W, strain NUM1, hits give low values
[3] = S. cerevisiae deletion strains, locus YGR078C, strain PAC10, hits give low values
[4] = S. cerevisiae deletion strains, locus YJR075W, strain HOC1, hits give low values
[5] = S. cerevisiae deletion strains, locus YMR307W, strain GAS1, hits give low values
[6] = S. cerevisiae deletion strains, locus YNL128W, strain TEP1, hits give low values
[7] = S. cerevisiae deletion strains, locus YNL153C, strain GIM3, hits give low values
[8] = S. cerevisiae deletion strains, locus YNL322C, strain KRE1, hits give low values
[9] = S. cerevisiae deletion strains, locus YPL055C, strain LGE1, hits give low values
[10] = S. cerevisiae deletion strains, locus YPL241C, strain CIN2, hits give low values

Measured: normalized growth

NC(=S)NCCCC(N)C(=O)O (centres undefined)
inactive: [1] 1.01 | S. cerevisiae deletion strains, locus YAL040C, strain CLN3, hits give low values 1 | S. cerevisiae deletion strains, locus YCL061C, strain MRC1 (second series), hits give low values 1.01 | [2] 1.01 | S. cerevisiae deletion strains, locus YDR363W, strain ESC2, hits give low values 1.02 | S. cerevisiae deletion strains, locus YER002W, strain NOP16, hits give low values 1.02 | [3] 1.01 | [4] 1.02 | [5] 1.01 | [6] 1.03 | [7] 1.01 | S. cerevisiae deletion strains, locus YNL175C, strain NOP13, hits give low values 1.03 | S. cerevisiae deletion strains, locus YNL197C, strain WHI3, hits give low values 1.01 | S. cerevisiae deletion strains, locus YNL224C, strain SQS1, hits give low values 1.02 | [8] 1.02 | S. cerevisiae deletion strains, locus YOR083W, strain WHI5 (second series), hits give low values 0.994 | [9] 1.03 | [10] 1.01

CCc1cccc(CC)c1N(COC)C(=O)CCl
inactive: [1] 1 | S. cerevisiae deletion strains, locus YBR021W, strain FUR4, hits give low values 1.01 | S. cerevisiae deletion strains, locus YBR229C, strain ROT2, hits give low values 1.01 | S. cerevisiae deletion strains, locus YCL029C, strain bik1, hits give low values 1.02 | S. cerevisiae deletion strains, locus YDL035C, strain GPR1, hits give low values 1.02 | S. cerevisiae deletion strains, locus YDL074C, strain BRE1, hits give low values 1.03 | S. cerevisiae deletion strains, locus YDL101C, strain DUN1, hits give low values 1.01 | S. cerevisiae deletion strains, locus YDL134C, strain PPH21, hits give low values 1.01 | S. cerevisiae deletion strains, locus YDL185W, strain tfp1, hits give low values 1.02 | S. cerevisiae deletion strains, locus YDL192W, strain arf1, hits give low values 1.03 | S. cerevisiae deletion strains, locus YDR101C, strain arx1, hits give low values 1.02 | [2] 0.995 | S. cerevisiae deletion strains, locus YDR162C, strain NBP2, hits give low values 0.999 | S. cerevisiae deletion strains, locus YDR318W, strain mcm21, hits give low values 1.02 | S. cerevisiae deletion strains, locus YDR388W, hits give low values 1.02 | S. cerevisiae deletion strains, locus YDR502C, strain sam2, hits give low values 1.02 | S. cerevisiae deletion strains, locus YEL061C, strain CIN8, hits give low values 1 | S. cerevisiae deletion strains, locus YER110C, hits give low values 1.01 | S. cerevisiae deletion strains, locus YER155C, strain BEM2, hits give low values 1 | S. cerevisiae deletion strains, locus YER167W, strain BCK2, hits give low values 1 | S. cerevisiae deletion strains, locus YGL078C, strain dbp3, hits give low values 1.02 | S. cerevisiae deletion strains, locus YGL086W, strain mad1, hits give low values 0.999 | S. cerevisiae deletion strains, locus YGL248W, strain PDE1, hits give low values 1.01 | [3] 1.01 | S. cerevisiae deletion strains, locus YGR135W, strain pre9, hits give low values 1.02 | S. cerevisiae deletion strains, locus YGR229C, strain SMI1, hits give low values 1.02 | S. cerevisiae deletion strains, locus YGR252W, strain gcn5, hits give low values 1.05 | S. cerevisiae deletion strains, locus YHR030C, strain SLT2, hits give low values 1 | S. cerevisiae deletion strains, locus YHR079C, strain IRE1 (second series), hits give low values 1.02 | S. cerevisiae deletion strains, locus YHR094C, strain hxt1, hits give low values 1.02 | S. cerevisiae deletion strains, locus YHR129C, strain ARP1, hits give low values 1 | S. cerevisiae deletion strains, locus YHR200W, strain rpn10, hits give low values 1.02 | S. cerevisiae deletion strains, locus YIL066C, strain RNR3, hits give low values 1.01 | S. cerevisiae deletion strains, locus YIL073C, strain SPO22, hits give low values 1.11 | S. cerevisiae deletion strains, locus YIL125W, strain kgd1, hits give low values 1.01 | S. cerevisiae deletion strains, locus YIR030C, strain dcg1, hits give low values 1.03 | S. cerevisiae deletion strains, locus YJL095W, strain BCK1, hits give low values 1.02 | S. cerevisiae deletion strains, locus YJL134W, strain LCB3, hits give low values 1.01 | S. cerevisiae deletion strains, locus YJL168C, strain set2, hits give low values 1.03 | S. cerevisiae deletion strains, locus YJL187C, strain SWE1 (second series), hits give low values 1 | S. cerevisiae deletion strains, locus YJR043C, strain POL32, hits give low values 1.01 | [4] 1.01 | S. cerevisiae deletion strains, locus YKL009W, strain mrt4, hits give low values 1.05 | S. cerevisiae deletion strains, locus YKL068W, hits give low values 0.999 | S. cerevisiae deletion strains, locus YKL085W, strain MDH1 (second series), hits give low values 1.01 | S. cerevisiae deletion strains, locus YKL085W, strain MDH1, hits give low values 1.01 | S. cerevisiae deletion strains, locus YKL190W, strain CNB1, hits give low values 0.992 | S. cerevisiae deletion strains, locus YKR001C, strain vps1, hits give low values 1.04 | S. cerevisiae deletion strains, locus YLR039C, strain RIC1, hits give low values 1 | S. cerevisiae deletion strains, locus YLR058C, strain SHM2, hits give low values 1.01 | S. cerevisiae deletion strains, locus YLR102C, strain apc9, hits give low values 1.03 | S. cerevisiae deletion strains, locus YLR262C, strain YPT6, hits give low values 1.02 | S. cerevisiae deletion strains, locus YLR268W, strain sec22, hits give low values 1.02 | S. cerevisiae deletion strains, locus YLR330W, strain CHS5, hits give low values 1.01 | S. cerevisiae deletion strains, locus YLR342W, strain FKS1 (second series), hits give low values 1 | S. cerevisiae deletion strains, locus YLR371W, strain rom2, hits give low values 1.02 | S. cerevisiae deletion strains, locus YLR418C, strain cdc73, hits give low values 1.05 | S. cerevisiae deletion strains, locus YML016C, strain PPZ1, hits give low values 1 | S. cerevisiae deletion strains, locus YML032C, strain rad52, hits give low values 1.03 | S. cerevisiae deletion strains, locus YML124C, strain tub3, hits give low values 1.01 | S. cerevisiae deletion strains, locus YMR078C, strain ctf18, hits give low values 1.02 | S. cerevisiae deletion strains, locus YMR223W, strain ubp8, hits give low values 1.02 | S. cerevisiae deletion strains, locus YMR263W, strain SAP30, hits give low values 0.997 | [5] 1.01 | S. cerevisiae deletion strains, locus YNL067W, strain RPL9B, hits give low values 1 | [6] 1.01 | [7] 1 | S. cerevisiae deletion strains, locus YNL233W, strain BNI4, hits give low values 1.01 | S. cerevisiae deletion strains, locus YNL250W, strain rad50, hits give low values 1.02 | S. cerevisiae deletion strains, locus YNL271C, strain bni1, hits give low values 1.03 | S. cerevisiae deletion strains, locus YNL298W, strain CLA4, hits give low values 1.03 | S. cerevisiae deletion strains, locus YNL307C, strain MCK1, hits give low values 1.03 | [8] 1 | S. cerevisiae deletion strains, locus YNR052C, strain pop2, hits give low values 1.03 | S. cerevisiae deletion strains, locus YOL006C, strain TOP1, hits give low values 1.05 | S. cerevisiae deletion strains, locus YOL012C, strain htz1 1.33 | S. cerevisiae deletion strains, locus YOL147C, strain pex11, hits give low values 1.02 | S. cerevisiae deletion strains, locus YOR061W, strain CKA2, hits give low values 0.999 | S. cerevisiae deletion strains, locus YOR069W, strain VPS5, hits give low values 0.999 | S. cerevisiae deletion strains, locus YOR136W, strain idh2, hits give low values 1.02 | S. cerevisiae deletion strains, locus YOR144C, strain elg1, hits give low values 1.02 | S. cerevisiae deletion strains, locus YOR184W, strain ser1, hits give low values 1.04 | S. cerevisiae deletion strains, locus YOR316C, strain cot1, hits give low values 1.03 | [9] 1.02 | [10] 1.01 | S. cerevisiae deletion strains, locus YPR119W, strain clb2, hits give low values 1.02 | S. cerevisiae deletion strains, locus YPR141C, strain kar3, hits give low values 1.03 | S. cerevisiae deletion strains, locus YPR163C, strain tif3, hits give low values 1.03 | S. cerevisiae deletion strains, locus YPR167C, strain met16, hits give low values 1.02 | S. cerevisiae deletion strains, strain wtn01, hits give low values 1.01 | S. cerevisiae strains, strain wild type, hits give low values 1
